101 compounds from PubChem BioAssay AID588382 (National Center for Advancing Translational Sciences (NCATS), 2011) can be followed below.

Each structure is given as a SMILES string. The whole screen tested about 1,300 compounds, of which about 150 (12%) were called active. A call without a number means that no potency is given here. Inconclusive results (about 30%) are left out. Calls follow the shape of the dose curve; as a rule, active = well fitted cell-killing curve with a large enough effect; inconclusive = small, poorly fitted or top-dose-only effect, or effect the other way; inactive = flat fitted curve, though single readings scatter. This excerpt belongs to a sample that is enriched for actives.
Potency is read from the fitted curve at half-maximal effect.

This assay is described as follows: qHTS of small molecules that selectively kill Giardia lamblia: Hit Validation in HepG2 cytotox.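 Also: compound exposure lasted overnight at 37 deg C; nearly all actives have a fitted effect of over 55% in size.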 Particulars: cell viability; Potency: HepG2 cytotoxicity; series mostly up to 38.3 µM. An outline of the steps: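 Counterscreen cytotoxicity: ATPLite luminescence (15 min, room temperature) measured in HepG2 cells exposed overnight at 37 deg C to pin-transferred compound (23 nL) after overnight pre-incubation.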
Turning to `NCCCn1c(C(=O)c2cc(Cl)c(N)c(Cl)c2)c2ccccc2[n+]1[O-]`, the Potency entry was “inactive”.
Consider `O=C(Cc1ccc([N+](=O)[O-])cc1)N/N=C/c1ccc([N+](=O)[O-])o1`, for which the Potency is 5.21 µM (active).
The value for `Cc1ccnc(NC(=O)c2ccc3c(c2)OCO3)c1` was 0.585 µM (active); that for `O=C(COc1cccnc1[N+](=O)[O-])c1c[nH]c2ccccc12` was “inactive”; that for `Cc1ccc(CNC(=O)c2cc(-c3ccccc3C)n(CC3CC(c4cccc([N+](=O)[O-])c4)=NO3)n2)cc1` (stereo unspecified) was “inactive”.
In the case of `COc1ccc(CC(=O)Nc2ncc([N+](=O)[O-])s2)cc1OC` it was “inactive”; in that of `O=C(Nc1nc(-c2cccs2)cs1)c1ccc([N+](=O)[O-])o1`, 1.85 µM (active).
Take `O=C(CCN1C(=O)c2ccccc2C1=O)NCc1ccc(F)cc1`: the Potency result was “inactive”.
In the case of `O=[N+]([O-])c1ccc2c3n([n+]([O-])c2c1)CCN=C3c1ccc(Cl)cc1`, the Potency result was “inactive”.
The value for `CCC(C(=O)OC)n1c(-c2ccccc2)nc2ccccc2c1=O` (stereo unspecified) was “inactive”.
On to `Cc1cc2[nH]c3c(c[n+](C)c4ccccc34)c2cc1C`, for which the Potency was 3.29 µM (active).
For `COC(=O)Nc1nc2ccc(Sc3ccccc3)cc2[nH]1`, the Potency result was “inactive”.
As to `FC(F)(F)c1ccc2c(c1)N1CCCC1CN2` (stereo unspecified), the Potency entry is “inactive”.
Regarding `Cc1cccc(CCN=c2c([N+](=O)[O-])nn(-c3ccccc3)n2O)c1`, the Potency result was “inactive”.
With `CC(=O)c1sc(NC(=O)c2ccc(C)c(C)c2)nc1C`, the Potency result is “inactive”.
The value for `CC1CCCCC1NC(=O)COc1cccnc1[N+](=O)[O-]` (stereo unspecified) was “inactive”; that for `Cc1cc(C(=O)COc2cccnc2[N+](=O)[O-])c(C)n1Cc1ccco1` was “inactive”; that for `COc1ccccc1Nc1cc(C)nc2c(C)ccc([N+](=O)[O-])c12` was “inactive”.
Regarding `CCCCC(=O)Nc1ncc([N+](=O)[O-])s1`, the Potency result is “inactive”.
Take `Cc1ncc(CO)c(/C=N/NC(=O)c2cc3c(s2)CCCC3)c1O`: the Potency is 2.07 µM (active).
Turning to `Cc1nonc1OCCn1c([N+](=O)[O-])cnc1C`, the Potency entry was “inactive”.
For `COc1ccc(Cn2cnc([N+](=O)[O-])c2)cc1[N+](=O)[O-]`, the Potency entry was “inactive”.
The value for `S=C(NCCc1ccccc1)N/N=C/c1cccs1` was “inactive”; that for `Cc1ccc(OCC(=O)Nc2ccc(C)c(F)c2)c([N+](=O)[O-])n1` was “inactive”.
`O=C(NC1CCS(=O)(=O)C1)c1ccc(N2CCCCC2)c([N+](=O)[O-])c1` (stereo unspecified): the Potency result was “inactive”.
In the case of `CCCCCCCC(=O)N/N=C/c1ccc([N+](=O)[O-])o1` it was “inactive”.
For `O=C(Nc1nc2ccccc2s1)c1ccc([N+](=O)[O-])o1`, the Potency entry is “inactive”.
For the compound `CCN(CC)CCCC(C)Nc1cc(/C=C/c2ccccc2Cl)nc2cc(Cl)ccc12` (stereo unspecified), the Potency was 2.07 µM (active).
With `O=C(Nc1ccc(Cc2ccncc2)cc1)c1ccc([N+](=O)[O-])o1`, the Potency was 6.56 µM (active).
Turning to `CN(C)CCCN=c1cc(-c2ccccc2)oc2ccc(Cl)cc12`, the Potency result is “inactive”.
With `O=C(N/N=C/c1cc2c(cc1[N+](=O)[O-])OCO2)c1ccccn1`, the Potency result is “inactive”.
The value for `COc1ccc(NC(=O)c2ccco2)c(NC(=O)c2ccc([N+](=O)[O-])cc2)c1` was “inactive”; that for `CCCC(=O)NC(=S)NNC(=O)c1ccc([N+](=O)[O-])cc1` was “inactive”.
The value for `COc1ccc2c3n([n+]([O-])c2c1)CCN=C3c1cc(Cl)c(N)c(Cl)c1` was “inactive”.
With `O=[N+]([O-])c1c(C(Cl)Cl)nn(-c2ccccc2)c1N1CCOCC1`, the Potency entry was “inactive”.
`COc1cc2nc(N3CCN(C)CC3)nc(NC(C)C)c2cc1OC`: the Potency result is “inactive”.
On to `CCOc1ccc2nc(NC(=O)c3c([N+](=O)[O-])cnn3CC)sc2c1`, for which the Potency result is “inactive”.
For `CN1C(=O)/C(=C/c2ccc(O)c([N+](=O)[O-])c2)NC1=S`, the Potency result was “inactive”.
In the case of `COc1ccc(NC(=O)c2ccc([N+](=O)[O-])o2)cc1` it was 3.69 µM (active).
With `COC(=O)c1sc(NC(=O)COc2cccnc2[N+](=O)[O-])c(C(=O)OC)c1C`, the Potency entry is “inactive”.
Turning to `CCc1ccc([C@@H]2CC=C(C(=O)O)[C@H](c3cccc(Cl)c3)N2S(=O)(=O)c2ccc(C)cc2)cc1`, the Potency entry is “inactive”.
As to `Nc1nc(Cl)nc2c1ncn2[C@H]1C[C@H](O)[C@@H](CO)O1`, the Potency entry was “inactive”.
With `O=C(CNc1cccc([N+](=O)[O-])c1)N/N=C/c1ccc([N+](=O)[O-])o1`, the Potency result was “inactive”.
As for `CCN(CC)CCCC(C)Nc1c2ccc(Cl)cc2nc2ccc(OC)cc12` (stereo unspecified), the Potency was 4.65 µM (active).
As to `O=[N+]([O-])c1ccc(CSc2nnc(-c3cccnc3)o2)cc1`, the Potency entry was “inactive”.
For `Cc1cccc(NC(=O)c2ccc([N+](=O)[O-])s2)c1C`, the Potency result was “inactive”.
In the case of `Cc1c(Br)c([N+](=O)[O-])nn1C(C)C(=O)Nc1ccc2c(c1)OCO2` (stereo unspecified) it was “inactive”; in that of `CCOC(=O)CN1C(=O)S/C(=C/c2cccc([N+](=O)[O-])c2O)C1=O`, “inactive”; in that of `OCCOCCNc1ncnc2c1c(-c1ccccc1)cn2-c1ccccc1`, “inactive”.
Regarding `O=C(Nc1cccc2ccccc12)C12CC3CC(C1)CC(n1cnc([N+](=O)[O-])n1)(C3)C2`, the Potency result was “inactive”.
As for `Cc1onc(-c2ccccc2)c1C(=O)N/N=C/c1ccc([N+](=O)[O-])c(O)c1`, the Potency entry was “inactive”.
As to `CN(C)c1ccc(N=Nc2ccccc2C(=O)O)cc1`, the Potency entry was “inactive”.
Turning to `COc1ccc(C(=O)CC(SCC(NC(C)=O)C(=O)O)c2ccc(Cl)cc2)cc1OC` (stereo unspecified), the Potency entry is “inactive”.
Consider `O=c1cc[nH]c2ccc([N+](=O)[O-])cc12`, for which the Potency entry is “inactive”.
As to `O=C1c2ccccc2C(=O)c2c1ccc1c(=O)n(C3CCCCC3)[nH]c21`, the Potency result is “inactive”.
In the case of `CN1C(=O)/C(=C/c2cccc(Cl)c2)Sc2ccc(C(=O)N3CCCC3)cc21`, the Potency entry was “inactive”.
As to `O=c1[nH]c2cccnc2n1-c1ccc([N+](=O)[O-])cc1`, the Potency entry is “inactive”.
Consider `COc1ccc(-c2cn3cc([N+](=O)[O-])ccc3n2)cc1OC`, for which the Potency entry is “inactive”.
Consider `COc1ccc(C(=O)NC2CCN(S(=O)(=O)c3ccc(F)cc3)CC2)cc1`, for which the Potency result was “inactive”.
As to `O=C1C2C3C=CC(C3)C2C(=O)N1Nc1ccc([N+](=O)[O-])cc1[N+](=O)[O-]` (stereo unspecified), the Potency entry was “inactive”.
As to `Cc1cc(=S)nc(-c2ccccn2)[nH]1`, the Potency entry is “inactive”.
Turning to `Clc1ccc2oc(-c3ccccc3)cc(=NCCCN3CCOCC3)c2c1`, the Potency result was “inactive”.
With `O=C(Nc1ccccc1O)c1ccc([N+](=O)[O-])cc1`, the Potency result was “inactive”.
On to `CC(=O)N(/N=C/c1ccc([N+](=O)[O-])o1)c1nc2ccccc2c(=O)n1-c1ccccc1`, for which the Potency entry was “inactive”.
In the case of `O=C(NCc1ccco1)NC(=O)c1csc([N+](=O)[O-])c1`, the Potency result is “inactive”.
With `O=C(Nc1ccccc1N1CCN(C(=O)c2ccccc2)CC1)c1ccc([N+](=O)[O-])o1`, the Potency entry is “inactive”.
As to `COc1ccc(-n2nc([N+](=O)[O-])c(=NCCC3=CCCCC3)n2O)cc1`, the Potency entry was “inactive”.
Regarding `CCCOC(=O)/C(=C\c1ccc([N+](=O)[O-])o1)NC(=O)c1ccccc1`, the Potency entry was “inactive”.
In the case of `O=C(Nc1ccc2oc(-c3cccnc3)nc2c1)c1ccc([N+](=O)[O-])o1`, the Potency was 13.1 µM (active).
In the case of `Cc1ccc(S(=O)(=O)N2CCN(C(=O)COc3ccc(C)nc3[N+](=O)[O-])CC2)c(C)c1`, the Potency result is “inactive”.
On to `Cc1ccc(CN=c2c([N+](=O)[O-])nn(-c3ccc4c(c3)OCCO4)n2O)cc1`, for which the Potency entry was “inactive”.
Regarding `COc1ccccc1CNC(=O)CSc1ccsc1[N+](=O)[O-]`, the Potency result is “inactive”.
In the case of `O=[N+]([O-])c1nn(-c2ccc3c(c2)OCCO3)n(O)c1=Nc1ccc(Cl)cc1`, the Potency entry was “inactive”.
As to `O=C(CC12CC3CC(CC(C3)C1)C2)N/N=C/c1ccc([N+](=O)[O-])o1`, the Potency was 16.5 µM (active).
The value for `Nc1c(Cl)cc(C2=NCCn3c2c2ccc(C(F)(F)F)cc2[n+]3[O-])cc1Cl` was “inactive”; that for `COc1ccc(C(=O)N(Cc2ccccc2)c2cccc(C)c2)cc1` was “inactive”.
Consider `CCOC(=O)C1=C(C)NC(=O)NC1c1ccc([N+](=O)[O-])o1` (stereo unspecified), for which the Potency entry was “inactive”.
For `O=C(c1ccc(CSc2nc3ccncc3[nH]2)cc1)N1CCCCCC1`, the Potency is 0.927 µM (active).
The value for `Cc1cc(-c2ccc(C)c(S(=O)(=O)N3CCN(c4ccc([N+](=O)[O-])cc4)CC3)c2)on1` was “inactive”; that for `O=C(N/N=C\c1ccc([N+](=O)[O-])o1)C1COc2ccccc2O1` (stereo unspecified) was “inactive”; that for `COc1ccccc1C1C([N+](=O)[O-])=CC([N+](=O)[O-])=CN1C` (stereo unspecified) was “inactive”.
Consider `CCC(=O)N1CCN(c2ccc(NC(=O)c3ccc([N+](=O)[O-])o3)cc2)CC1`, for which the Potency is 11.7 µM (active).
In the case of `C[C@H]1CN=C(N(C)C)N1CCC1CCCC1`, the Potency result is “inactive”.
Take `COC(=O)c1ccc(Cn2cc(C(F)(F)F)cc([N+](=O)[O-])c2=O)cc1`: the Potency entry is “inactive”.
Take `NC(=O)c1c(NC(=O)c2ccc([N+](=O)[O-])o2)sc2c1CCCC2`: the Potency was 11.7 µM (active).
`COc1ccc(C(=O)C(C)OC(=O)CNC(=O)c2ccco2)cc1` (stereo unspecified): the Potency entry was “inactive”.
On to `O=C1C(c2ccncc2)=C(O)c2ccccc21`, for which the Potency is 5.85 µM (active).
For the compound `Cc1ccc(Nc2ccc([N+](=O)[O-])nc2[N+](=O)[O-])cc1`, the Potency result was “inactive”.
For `COc1ccc(-n2nc([N+](=O)[O-])c(=NCCc3ccc(C)cc3)n2O)cc1`, the Potency result is “inactive”.
Turning to `O=C(/C=C/c1cccnc1)/C=C/c1cccnc1`, the Potency was 3.69 µM (active).
As for `O=[N+]([O-])c1ccc(-c2ccn[nH]2)o1`, the Potency result is “inactive”.
Turning to `Cc1[nH]c2ccccc2c1C(=O)C(C)OC(=O)c1ccc([N+](=O)[O-])o1` (stereo unspecified), the Potency entry is “inactive”.
Take `COc1cc2c(c3oc(-c4ccccc4)cc(=O)c13)C=CC(C)(C)O2`: the Potency entry is “inactive”.
Consider `CCn1nc(-c2ccc(C)cc2)nc2c(=O)n(C)c(=O)nc1-2`, for which the Potency was 5.21 µM (active).
Turning to `O=C1OC(CN(Cc2ccccc2)Cc2ccccc2)CN1N=Cc1ccc([N+](=O)[O-])o1` (stereo unspecified), the Potency entry was “inactive”.
For the compound `Cc1cnc([N+](=O)[O-])n1CCOC(=O)c1cccc(F)c1`, the Potency entry was “inactive”.
As for `Fc1ccc2cc(-c3ccsc3)ncc2c1`, the Potency entry was “inactive”.
As for `COCCCn1[nH]c2c3c(ccc2c1=O)C(=O)c1ccccc1C3=O`, the Potency entry is “inactive”.
For `Brc1ccc(CNc2nc3ccccc3n2CCN2CCCCC2)cc1`, the Potency result is “inactive”.
Turning to `O=c1[nH]cnc2ccc([N+](=O)[O-])cc12`, the Potency result is “inactive”.
Regarding `CN(C(=O)c1ccc(N2CCCCC2)c([N+](=O)[O-])c1)C1CCS(=O)(=O)C1` (stereo unspecified), the Potency result was “inactive”.
